This note sets out measurements from PubChem BioAssay AID1814 (Broad Institute, 2009).

The whole screen tested about 300,000 compounds, of which about 22,000 (7.3%) were called active. Not shown: some 2% with an inconclusive outcome. Rule as the data show it: active = activity score below about -60%; inconclusive = mostly about -28% to -61%; inactive = positive scores. Only a selection was taken, and actives are over-represented in it overall.

The nature of the experiment: Activators via SNCA 5'UTR binding, MLPCN (AID 1814). The note with it: alpha-synuclein 5'UTR reporter, activators screen; active compounds read low; tested at 7.5 µM.
As for `Cc1nc2ccc(N3CCN(C)CC3)cc2nc1C`, the activity score is -72% (active).
The same measure for `CCOc1ccc(-c2cc(C)[n+](CCN(CC)CC)c(-c3ccc(OCC)cc3)c2)cc1`: 95.2% (inactive).
The same measure for `CN(C)C(=O)Oc1ccc2c(c1)O/C(=C\c1ccccc1)C2=O`: -101% (active).
For the compound `CC(C)(C)c1ccc(OC(=O)N2CCCCC2)cc1`, the activity score was -192% (active).
The same measure for `N#CC1=C(N)Oc2c(c(=O)oc3ccccc23)C1c1ccccc1OC(=O)c1cccs1` (stereo not given): -63% (active).
In the case of `CN(C)CC1Oc2ccccc2OC1(O)c1ccccc1` (stereo not given) it was -101% (active); in that of `O=C(Nc1cccc2ccccc12)N1CCC2(CC1)OCCO2`, -71.1% (active).
As for `C/C(=N/O)c1ccc2ccc3ccccc3c2c1`, the activity score was -104% (active).
In the case of `c1cc2c(cc1[C@H]1OC[C@H]3[C@@H]1CO[C@@H]3c1ccc3c(c1)OCO3)OCO2` it was 72.8% (inactive).
The same measure for `COc1cccc(-c2nc3ccc(N4CCN(C)CC4)cc3[nH]2)c1`: 68.9% (inactive); for `O=C1NC(=O)N(CCc2ccc(F)cc2)C(=O)/C1=C/C=C/c1ccccc1`: -115% (active); for `O=Cc1cn(Cc2ccc(F)cc2Cl)c2ccccc12`: 61.1% (inactive).
The same measure for `c1ccc2sc(C3CCCNC3)nc2c1` (stereo not given): -63% (active); for `CCCCCCCCCCCCn1ccc(=N)cc1`: 104% (inactive).
On to `CCCCCn1c(=O)c(C(=O)Nc2c(C)n(C)n(-c3ccccc3)c2=O)c(O)c2ccccc21`, for which the activity score is -108% (active).
